Data from ChEMBL document CHEMBL3988442, “University of Dundee, Small-Polar-MMV Screening Library” (2021).
For some assays here: Entries with a potency or affinity are not part of this list.

Experiments:
Parameters in all cases: scale not given: direction of the effect not stated beside the values
[1] = target: Protein translocase subunit SecA (Escherichia coli (strain K12)) (UniProt P10408); assay: Assay to Identify E. coli SecA ATPase Inhibitors; format: functional; conditions: 30 µM
[2] = target: T1, Ubiquitin-activating enzyme e1, putative (Leishmania donovani (strain BPK282A1)) (UniProt E9BSI1); assay: Leishmania donovani Ubiquitin Activating Enzyme (LdE1); format: functional; conditions: 30 µM
T1 sequence (whole entry): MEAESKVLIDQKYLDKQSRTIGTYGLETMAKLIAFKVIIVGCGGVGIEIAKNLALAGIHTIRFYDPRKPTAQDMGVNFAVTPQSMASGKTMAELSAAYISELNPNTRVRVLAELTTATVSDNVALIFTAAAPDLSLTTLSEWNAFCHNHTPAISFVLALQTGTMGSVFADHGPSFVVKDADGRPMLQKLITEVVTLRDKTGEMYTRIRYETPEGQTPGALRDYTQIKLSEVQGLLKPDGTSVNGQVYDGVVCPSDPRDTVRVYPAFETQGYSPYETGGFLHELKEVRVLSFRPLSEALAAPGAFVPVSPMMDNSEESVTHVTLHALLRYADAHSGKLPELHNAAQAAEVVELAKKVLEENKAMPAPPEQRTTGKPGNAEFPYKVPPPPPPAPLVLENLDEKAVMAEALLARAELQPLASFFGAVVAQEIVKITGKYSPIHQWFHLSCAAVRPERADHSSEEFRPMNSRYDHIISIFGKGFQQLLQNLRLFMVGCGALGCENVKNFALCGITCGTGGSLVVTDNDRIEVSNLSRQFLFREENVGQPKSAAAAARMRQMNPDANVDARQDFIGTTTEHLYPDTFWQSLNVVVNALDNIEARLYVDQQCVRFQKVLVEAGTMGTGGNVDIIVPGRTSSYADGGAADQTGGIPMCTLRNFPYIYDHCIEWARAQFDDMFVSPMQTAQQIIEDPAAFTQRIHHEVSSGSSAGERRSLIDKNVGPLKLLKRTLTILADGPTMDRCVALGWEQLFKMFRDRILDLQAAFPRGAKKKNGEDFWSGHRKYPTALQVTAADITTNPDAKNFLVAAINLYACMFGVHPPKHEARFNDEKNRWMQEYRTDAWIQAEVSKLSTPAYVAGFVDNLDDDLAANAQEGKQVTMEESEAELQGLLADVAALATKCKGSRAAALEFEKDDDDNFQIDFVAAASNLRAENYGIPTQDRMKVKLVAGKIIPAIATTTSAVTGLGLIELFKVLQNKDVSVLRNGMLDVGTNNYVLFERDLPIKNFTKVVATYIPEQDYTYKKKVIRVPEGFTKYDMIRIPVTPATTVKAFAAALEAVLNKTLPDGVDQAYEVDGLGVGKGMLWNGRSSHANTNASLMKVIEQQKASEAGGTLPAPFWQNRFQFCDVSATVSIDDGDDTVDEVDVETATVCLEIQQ

[3] = target: AMP-activated protein kinase, AMPK (Homo sapiens) (UniProt P54646+O43741+P54619+Q9UGJ0+Q9Y478+Q13131+Q9UGI9); assay: AMP-dependent Kinase enzyme assay. An in vitro enzyme assay that detects ADP turnover that is directly proportional to AMPK activity. This uses naive AMPK that is activated during the assay with MK-8722; format: functional; conditions: 30 µM
[4] = target: Sialic acid-binding Ig-like lectin 9 (Homo sapiens) (UniProt Q9Y336); assay: Hs-Siglec9 ALPHAscreen SOP 20170721; conditions: 10 µM
Sequence of Sialic acid-binding Ig-like lectin 9 (Homo sapiens) (Q9Y336 whole entry): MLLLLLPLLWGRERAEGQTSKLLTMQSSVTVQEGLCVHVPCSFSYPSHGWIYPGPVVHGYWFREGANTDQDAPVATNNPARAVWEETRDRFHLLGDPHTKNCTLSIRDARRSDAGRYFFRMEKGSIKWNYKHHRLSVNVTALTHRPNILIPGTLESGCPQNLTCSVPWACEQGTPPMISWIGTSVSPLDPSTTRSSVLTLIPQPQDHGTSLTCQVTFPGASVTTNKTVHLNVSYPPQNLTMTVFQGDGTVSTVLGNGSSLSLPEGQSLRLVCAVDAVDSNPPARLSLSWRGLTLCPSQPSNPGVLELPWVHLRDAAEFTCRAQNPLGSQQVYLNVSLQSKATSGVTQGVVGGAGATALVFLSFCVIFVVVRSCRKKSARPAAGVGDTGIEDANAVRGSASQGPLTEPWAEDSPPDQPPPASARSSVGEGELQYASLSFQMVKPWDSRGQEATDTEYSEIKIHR

Trypanosoma cruzi = assay: Trypanosoma cruzi phosphomannomutase and mannose-1-phosphate guanylyltransferase assay; format: functional; conditions: 10 µM
[5] = target: T2, Arginase-2, mitochondrial (Homo sapiens) (UniProt P78540); assay: in vitro enzyme assay to detect the production of urea directly proportional to the activity of Arginase II; format: functional; conditions: 33.3 µM; further: in the data most compounds retested in dose-response had high values
T2 sequence (whole entry): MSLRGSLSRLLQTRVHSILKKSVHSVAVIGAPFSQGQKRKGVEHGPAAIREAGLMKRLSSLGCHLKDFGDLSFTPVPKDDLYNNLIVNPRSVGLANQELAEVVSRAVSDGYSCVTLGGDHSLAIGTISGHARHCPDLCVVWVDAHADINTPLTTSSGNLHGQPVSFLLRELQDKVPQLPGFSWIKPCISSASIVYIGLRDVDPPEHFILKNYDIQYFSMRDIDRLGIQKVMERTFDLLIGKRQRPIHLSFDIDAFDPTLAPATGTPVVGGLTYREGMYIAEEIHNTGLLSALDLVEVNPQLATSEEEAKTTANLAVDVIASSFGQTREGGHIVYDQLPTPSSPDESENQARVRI

[6] = target: T3, Proteasome subunit beta (Trypanosoma cruzi) (UniProt O96673); assay: Trypanosoma cruzi proteasome chymotrypsin-like activity (TcProtChymo) assay.; further: in the data most compounds retested in dose-response had high values; format: functional; conditions: 9.37 µM
T3 sequence (whole entry): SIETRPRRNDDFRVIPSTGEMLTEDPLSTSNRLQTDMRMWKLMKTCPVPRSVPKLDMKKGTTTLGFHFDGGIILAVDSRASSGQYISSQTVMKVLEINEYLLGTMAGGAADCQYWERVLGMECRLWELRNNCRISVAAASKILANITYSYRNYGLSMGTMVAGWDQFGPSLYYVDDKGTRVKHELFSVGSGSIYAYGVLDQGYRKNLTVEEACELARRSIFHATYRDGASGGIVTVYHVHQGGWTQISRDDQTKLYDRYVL

Homo sapiens = organism: Homo sapiens; assay: To identify inhibition of the IFN signalling (Jak-Stat) pathway via expression of an eGFP reporter gene under the control of an IFN-stimulated response element (ISRE) containing MxA promoter.; format: functional; conditions: 30 µM
[7] = target: T4, Tyrosyl-tRNA synthetase, putative (Trypanosoma cruzi (strain CL Brener)) (UniProt Q4DSP6); assay: Trypanosoma cruzi tyrosyl tRNA synthetase (TcYRS) _High Tyrosine SOP; format: functional; conditions: 30 µM; further: in the data most compounds retested in dose-response had high values
T4 sequence (whole entry): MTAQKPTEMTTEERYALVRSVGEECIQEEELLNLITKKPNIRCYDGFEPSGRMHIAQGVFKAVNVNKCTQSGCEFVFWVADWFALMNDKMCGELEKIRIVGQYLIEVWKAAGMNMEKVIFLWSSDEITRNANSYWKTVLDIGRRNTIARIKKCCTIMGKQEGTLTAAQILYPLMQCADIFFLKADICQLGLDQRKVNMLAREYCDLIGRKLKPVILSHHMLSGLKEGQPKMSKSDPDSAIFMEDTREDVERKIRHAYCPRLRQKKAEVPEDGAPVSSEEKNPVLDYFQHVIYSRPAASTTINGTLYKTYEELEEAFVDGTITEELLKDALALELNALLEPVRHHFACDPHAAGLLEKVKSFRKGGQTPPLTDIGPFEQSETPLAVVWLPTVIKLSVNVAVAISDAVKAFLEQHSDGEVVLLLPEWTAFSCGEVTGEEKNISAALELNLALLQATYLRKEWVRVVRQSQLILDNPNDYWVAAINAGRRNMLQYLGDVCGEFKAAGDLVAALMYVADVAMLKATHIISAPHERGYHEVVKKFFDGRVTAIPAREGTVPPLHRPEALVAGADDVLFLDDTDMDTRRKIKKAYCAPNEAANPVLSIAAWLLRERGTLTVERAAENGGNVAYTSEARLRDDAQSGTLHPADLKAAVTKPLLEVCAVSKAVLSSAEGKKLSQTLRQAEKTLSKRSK

[8] = target: T4, Tyrosyl-tRNA synthetase, putative (Trypanosoma cruzi (strain CL Brener)); assay: Trypanosoma cruzi tyrosyl tRNA synthetase (TcYRS) SOP; format: functional; conditions: 30 µM
[9] = target: Chromo domain-containing protein 1 (Saccharomyces cerevisiae (strain ATCC 204508 / S288c) (Baker's yeast)) (UniProt P32657); assay: ScCHD-1 Enzyme Inhibition Assay; format: functional; conditions: 30 µM; further: in the data most compounds retested in dose-response had high values
Sequence of Chromo domain-containing protein 1 (Saccharomyces cerevisiae (strain ATCC 204508 / S288c) (Baker's yeast)) (P32657 whole entry, the tested form may be a part): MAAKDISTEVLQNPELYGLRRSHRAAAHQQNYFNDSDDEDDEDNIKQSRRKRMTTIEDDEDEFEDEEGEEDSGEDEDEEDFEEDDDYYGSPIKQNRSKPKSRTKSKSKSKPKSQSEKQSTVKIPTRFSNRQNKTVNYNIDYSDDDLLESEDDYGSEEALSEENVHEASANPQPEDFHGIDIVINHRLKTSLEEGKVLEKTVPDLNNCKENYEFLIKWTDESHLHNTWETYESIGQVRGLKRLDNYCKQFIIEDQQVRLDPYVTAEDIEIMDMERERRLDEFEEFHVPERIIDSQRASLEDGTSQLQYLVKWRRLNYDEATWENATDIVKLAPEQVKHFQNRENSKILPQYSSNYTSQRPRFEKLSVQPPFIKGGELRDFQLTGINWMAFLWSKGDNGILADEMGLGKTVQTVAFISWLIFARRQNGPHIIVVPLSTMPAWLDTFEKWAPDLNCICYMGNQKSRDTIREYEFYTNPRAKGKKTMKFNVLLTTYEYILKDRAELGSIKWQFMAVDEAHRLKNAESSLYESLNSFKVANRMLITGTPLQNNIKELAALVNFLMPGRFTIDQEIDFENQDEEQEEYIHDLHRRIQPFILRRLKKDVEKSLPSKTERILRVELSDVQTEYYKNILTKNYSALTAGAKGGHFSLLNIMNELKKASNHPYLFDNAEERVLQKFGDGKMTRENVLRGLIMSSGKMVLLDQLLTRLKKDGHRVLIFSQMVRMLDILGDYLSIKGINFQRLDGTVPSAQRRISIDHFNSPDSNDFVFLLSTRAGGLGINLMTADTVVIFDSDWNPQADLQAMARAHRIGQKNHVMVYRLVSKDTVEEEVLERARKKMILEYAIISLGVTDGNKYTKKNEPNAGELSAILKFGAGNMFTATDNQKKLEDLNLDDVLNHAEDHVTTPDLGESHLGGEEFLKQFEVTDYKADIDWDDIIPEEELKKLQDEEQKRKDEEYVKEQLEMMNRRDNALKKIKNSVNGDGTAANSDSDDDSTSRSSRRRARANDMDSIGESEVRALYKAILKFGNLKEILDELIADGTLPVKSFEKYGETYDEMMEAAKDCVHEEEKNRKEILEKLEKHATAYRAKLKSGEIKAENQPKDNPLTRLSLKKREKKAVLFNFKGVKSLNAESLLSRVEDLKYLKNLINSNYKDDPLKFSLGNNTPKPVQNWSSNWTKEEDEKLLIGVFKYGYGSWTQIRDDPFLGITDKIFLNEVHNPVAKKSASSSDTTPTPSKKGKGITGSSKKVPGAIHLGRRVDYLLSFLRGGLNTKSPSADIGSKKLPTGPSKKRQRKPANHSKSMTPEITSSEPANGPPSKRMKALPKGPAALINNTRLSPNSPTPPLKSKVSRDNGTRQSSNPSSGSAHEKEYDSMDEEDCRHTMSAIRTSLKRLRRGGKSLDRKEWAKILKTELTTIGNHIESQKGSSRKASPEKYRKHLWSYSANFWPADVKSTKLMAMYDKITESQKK

Sequence of Protein translocase subunit SecA (Escherichia coli (strain K12)) (P10408 whole entry): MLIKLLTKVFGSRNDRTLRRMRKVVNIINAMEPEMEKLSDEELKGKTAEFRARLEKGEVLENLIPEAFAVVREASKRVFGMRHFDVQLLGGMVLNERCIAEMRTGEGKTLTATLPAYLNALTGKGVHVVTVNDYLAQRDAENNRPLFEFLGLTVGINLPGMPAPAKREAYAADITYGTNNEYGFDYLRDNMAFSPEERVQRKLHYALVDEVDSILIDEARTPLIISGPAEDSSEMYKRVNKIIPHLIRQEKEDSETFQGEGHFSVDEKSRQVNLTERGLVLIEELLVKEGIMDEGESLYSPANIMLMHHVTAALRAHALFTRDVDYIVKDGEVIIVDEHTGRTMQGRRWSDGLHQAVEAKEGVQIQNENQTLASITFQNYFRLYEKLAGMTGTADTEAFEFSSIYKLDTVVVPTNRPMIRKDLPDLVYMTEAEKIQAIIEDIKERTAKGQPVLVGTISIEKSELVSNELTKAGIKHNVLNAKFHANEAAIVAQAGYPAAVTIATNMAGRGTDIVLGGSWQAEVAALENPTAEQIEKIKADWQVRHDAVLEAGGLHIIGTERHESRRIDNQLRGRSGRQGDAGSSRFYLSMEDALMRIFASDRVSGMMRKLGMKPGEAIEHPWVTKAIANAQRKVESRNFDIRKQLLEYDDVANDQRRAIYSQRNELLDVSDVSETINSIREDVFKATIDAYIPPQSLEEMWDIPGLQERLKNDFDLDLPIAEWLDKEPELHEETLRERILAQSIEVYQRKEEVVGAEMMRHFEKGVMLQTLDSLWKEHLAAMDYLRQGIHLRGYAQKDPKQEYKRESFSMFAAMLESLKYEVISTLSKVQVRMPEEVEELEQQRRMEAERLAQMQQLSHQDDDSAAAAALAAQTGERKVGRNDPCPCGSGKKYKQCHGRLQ

SMILES	Percent Effect [1]	Percent Effect [2]	Percent Effect [3]	Percent Effect [4]	Percent Effect (Trypanosoma cruzi)	Percent Effect [5]	Percent Effect [6]	Percent Effect (Homo sapiens)	Percent Effect [7]	Percent Effect [8]	Percent Effect [9]
COCC(c1cccc(C(F)(F)F)c1)N(C)C(=O)c1cc(C)n[nH]1 (stereo not given)	0.248%	18.4%	-1.4%	-4.5%	-3.01%	2.68%	9.02%	0.723%	1.47%	12.2%	-13%
CN(C(=O)c1cccc(C(=O)NCC(F)(F)F)c1)c1ccccc1	-6.02%	-2.6%	-0.584%	2.53%	-5.8%	-6.9%	9.82%	7.29%	-1.07%	-8.64%	0.0055%
CCSCCC(=O)Nc1ncn(Cc2cccnc2)n1	-2.86%	5.33%	-3.63%	8.4%	-5.16%	3.65%	17.8%	9.04%	4.92%	13.6%	-5.58%
CCN1CCN(C(=O)c2cc(C(=O)OC)nn2-c2ccccc2)CC1	-1.39%	18.4%	3.57%	-5.6%	-5.26%	11.5%	15.2%	20.6%	7.35%	7.32%	-8.31%
CC(C)(C)C(=O)N1CCCC1c1nc(O)cc(-c2ccccn2)n1 (stereo not given)	-5.78%	25.7%	5.44%	16.5%	3.36%	-1.62%	11.9%	7.83%	5.38%	24.7%	-13.5%
Cc1occc1C(=O)N1CCO[C@H]2[C@@H](Oc3ccccn3)CC[C@@H]21	-1.87%	0%	5.36%	1.56%	0.984%	0.699%	9.25%	5.34%	3.19%	3.85%	4.85%
Cn1cc(C(=O)CC2CCCN2C(=O)c2n[nH]c3ccccc23)cn1 (stereo not given)	-2.35%	1.27%	3.62%	0.382%	2.56%	1.94%	7.03%	-8.13%	7.29%	2.53%	-9.86%
CCNC(=O)c1ccc2c(c1)nc1n2CCN(Cc2ccco2)C1	-1.58%	2.63%	10.5%	1.2%	-0.0974%	-4.73%	13.7%	8.32%	0%	0%	-5.62%
O=C(Nc1ccccc1F)N(CCO)Cc1ccsc1	-4.39%	0%	2.24%	1.32%	-3.76%	-1.92%	-2.51%	29.1%	-1.47%	-4.88%	10.7%
Cc1nc2ccccc2c(=O)n1CCC(=O)N1CCNC(=O)C1	-4.53%	10.5%	6.29%	11.3%	0.94%	0%	3.51%	2.72%	4.41%	9.76%	-6.93%
